# Measured values from PubChem BioAssay.
# A number with no mark means an inactive call. Activity calls are given as the source filed them.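 The calls were made as follows: active = normalized viability below 100% at a tested concentration; inactive = the rest.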
# Experiment: drug combination growth inhibition, ovarian cancer – cell-based, oncology-focused library, rucaparib conditional, profiling panel (AID 1508598)
# Details: patient-derived ovarian cancer cells, CellTiter-Glo viability, 144 h, active compounds read low
# [1] = at 0.000305 µM, OCI-C5x cells, with rucaparib 10 µM, 100% = cells with rucaparib alone
# [2] = at 0.000305 µM, OCI-C5x cells, without rucaparib
# [3] = at 0.000305 µM, OCI-P5x cells, with rucaparib 20 µM, 100% = cells with rucaparib alone
# [4] = at 0.000305 µM, OCI-P5x cells, without rucaparib
# [5] = at 0.00122 µM, OCI-C5x cells, with rucaparib 10 µM, 100% = cells with rucaparib alone
# [6] = at 0.00122 µM, OCI-C5x cells, without rucaparib
# [7] = at 0.00122 µM, OCI-P5x cells, with rucaparib 20 µM, 100% = cells with rucaparib alone
# [8] = at 0.00122 µM, OCI-P5x cells, without rucaparib
# [9] = at 0.00488 µM, OCI-C5x cells, with rucaparib 10 µM, 100% = cells with rucaparib alone
# [10] = at 0.00488 µM, OCI-C5x cells, without rucaparib
# [11] = at 0.00488 µM, OCI-P5x cells, with rucaparib 20 µM, 100% = cells with rucaparib alone
# [12] = at 0.00488 µM, OCI-P5x cells, without rucaparib
# [13] = at 0.0195 µM, OCI-C5x cells, with rucaparib 10 µM, 100% = cells with rucaparib alone
# [14] = at 0.0195 µM, OCI-C5x cells, without rucaparib
# [15] = at 0.0195 µM, OCI-P5x cells, with rucaparib 20 µM, 100% = cells with rucaparib alone
# [16] = at 0.0195 µM, OCI-P5x cells, without rucaparib
# [17] = at 0.0781 µM, OCI-C5x cells, with rucaparib 10 µM, 100% = cells with rucaparib alone
# [18] = at 0.0781 µM, OCI-C5x cells, without rucaparib
# [19] = at 0.0781 µM, OCI-P5x cells, with rucaparib 20 µM, 100% = cells with rucaparib alone
# [20] = at 0.0781 µM, OCI-P5x cells, without rucaparib
# [21] = at 0.313 µM, OCI-C5x cells, with rucaparib 10 µM, 100% = cells with rucaparib alone
# [22] = at 0.313 µM, OCI-C5x cells, without rucaparib
# [23] = at 0.313 µM, OCI-P5x cells, with rucaparib 20 µM, 100% = cells with rucaparib alone
# [24] = at 0.313 µM, OCI-P5x cells, without rucaparib
# [25] = at 1.25 µM, OCI-C5x cells, with rucaparib 10 µM, 100% = cells with rucaparib alone
# [26] = at 1.25 µM, OCI-C5x cells, without rucaparib
# [27] = at 1.25 µM, OCI-P5x cells, with rucaparib 20 µM, 100% = cells with rucaparib alone
# [28] = at 1.25 µM, OCI-P5x cells, without rucaparib
# [29] = at 5 µM, OCI-C5x cells, with rucaparib 10 µM, 100% = cells with rucaparib alone
# [30] = at 5 µM, OCI-C5x cells, without rucaparib
# [31] = at 5 µM, OCI-P5x cells, with rucaparib 20 µM, 100% = cells with rucaparib alone
# [32] = at 5 µM, OCI-P5x cells, without rucaparib
smiles,measurement,setting,value
COc1ccc(C2=N[C@H](c3ccc(Cl)cc3)[C@@H](c3ccc(Cl)cc3)N2C(=O)N2CCNC(=O)C2)c(OC(C)C)c1,viability,[1],112%
same,viability,[2],103%
same,viability,[3],88.9% (active)
same,viability,[4],86.6% (active)
same,viability,[5],118%
same,viability,[6],101%
same,viability,[7],93.4% (active)
same,viability,[8],85.3% (active)
same,viability,[9],130%
same,viability,[10],112%
same,viability,[11],95.4% (active)
same,viability,[12],90.1% (active)
same,viability,[13],127%
same,viability,[14],105%
same,viability,[15],96.3% (active)
same,viability,[16],86.4% (active)
same,viability,[17],120%
same,viability,[18],111%
same,viability,[19],86.1% (active)
same,viability,[20],78.2% (active)
same,viability,[21],111%
same,viability,[22],107%
same,viability,[23],64.3% (active)
same,viability,[24],56.8% (active)
same,viability,[25],114%
same,viability,[26],102%
same,viability,[27],98.1% (active)
same,viability,[28],98% (active)
same,viability,[29],182%
same,viability,[30],137%
same,viability,[31],94.1% (active)
same,viability,[32],98.2% (active)
CC1=C(/C=C/C(C)=C\C=C\C(C)=C/C(=O)O)C(C)(C)CCC1,viability,[1],112%
same,viability,[2],108%
same,viability,[3],94.7% (active)
same,viability,[4],87.1% (active)
same,viability,[5],115%
same,viability,[6],105%
same,viability,[7],78.9% (active)
same,viability,[8],65.9% (active)
same,viability,[9],111%
same,viability,[10],109%
same,viability,[11],81.7% (active)
same,viability,[12],101%
same,viability,[13],103%
same,viability,[14],106%
same,viability,[15],99% (active)
same,viability,[16],97.6% (active)
same,viability,[17],105%
same,viability,[18],109%
same,viability,[19],96.7% (active)
same,viability,[20],97.6% (active)
same,viability,[21],108%
same,viability,[22],106%
same,viability,[23],93.9% (active)
same,viability,[24],96.4% (active)
same,viability,[25],103%
same,viability,[26],105%
same,viability,[27],92.6% (active)
same,viability,[28],92.3% (active)
same,viability,[29],96.2% (active)
same,viability,[30],104%
same,viability,[31],84.1% (active)
same,viability,[32],82.8% (active)
Cc1cc(NC(=O)c2cccc(NC(=O)/C=C/CN(C)C)c2)ccc1Nc1nccc(-c2cccnc2)n1,viability,[1],118%
same,viability,[2],133%
same,viability,[3],111%
same,viability,[4],110%
same,viability,[5],116%
same,viability,[6],132%
same,viability,[7],108%
same,viability,[8],113%
same,viability,[9],140%
same,viability,[10],160%
same,viability,[11],108%
same,viability,[12],107%
same,viability,[13],146%
same,viability,[14],172%
same,viability,[15],104%
same,viability,[16],106%
same,viability,[17],180%
same,viability,[18],183%
same,viability,[19],111%
same,viability,[20],109%
same,viability,[21],172%
same,viability,[22],199%
same,viability,[23],116%
same,viability,[24],112%
same,viability,[25],163%
same,viability,[26],186%
same,viability,[27],103%
same,viability,[28],116%
same,viability,[29],159%
same,viability,[30],194%
same,viability,[31],83.9% (active)
same,viability,[32],108%
O=C(O)c1cc(I)ccc1NC(=O)[C@H](Cc1ccccc1)NCc1ccccc1,viability,[1],126%
same,viability,[2],116%
same,viability,[3],98.3% (active)
same,viability,[4],102%
same,viability,[5],129%
same,viability,[6],111%
same,viability,[7],107%
same,viability,[8],99.9% (active)
same,viability,[9],133%
same,viability,[10],118%
same,viability,[11],98.6% (active)
same,viability,[12],97.1% (active)
same,viability,[13],119%
same,viability,[14],116%
same,viability,[15],95.6% (active)
same,viability,[16],99.8% (active)
same,viability,[17],124%
same,viability,[18],116%
same,viability,[19],97.8% (active)
same,viability,[20],92.4% (active)
same,viability,[21],134%
same,viability,[22],111%
same,viability,[23],95.5% (active)
same,viability,[24],85.4% (active)
same,viability,[25],132%
same,viability,[26],115%
same,viability,[27],80.7% (active)
same,viability,[28],77.5% (active)
same,viability,[29],126%
same,viability,[30],112%
same,viability,[31],73.4% (active)
same,viability,[32],81.4% (active)
C[C@@H]1C[C@H]2[C@@H]3CCC4=CC(=O)C=C[C@]4(C)[C@]3(F)[C@H](O)C[C@]2(C)[C@]1(O)C(=O)CO,viability,[1],111%
same,viability,[2],118%
same,viability,[3],107%
same,viability,[4],121%
same,viability,[5],117%
same,viability,[6],125%
same,viability,[7],110%
same,viability,[8],123%
same,viability,[9],102%
same,viability,[10],116%
same,viability,[11],112%
same,viability,[12],115%
same,viability,[13],111%
same,viability,[14],117%
same,viability,[15],108%
same,viability,[16],114%
same,viability,[17],108%
same,viability,[18],107%
same,viability,[19],100%
same,viability,[20],110%
same,viability,[21],111%
same,viability,[22],109%
same,viability,[23],104%
same,viability,[24],108%
same,viability,[25],109%
same,viability,[26],116%
same,viability,[27],95.5% (active)
same,viability,[28],101%
same,viability,[29],117%
same,viability,[30],108%
same,viability,[31],90.8% (active)
same,viability,[32],101%
COc1cc(=C2C=c3ccccc3=N2)[nH]/c1=C\c1[nH]c(C)cc1C,viability,[1],118%
same,viability,[2],122%
same,viability,[3],81.8% (active)
same,viability,[4],30.2% (active)
same,viability,[5],127%
same,viability,[6],124%
same,viability,[7],69.4% (active)
same,viability,[8],19.5% (active)
same,viability,[9],132%
same,viability,[10],114%
same,viability,[11],105%
same,viability,[12],97.2% (active)
same,viability,[13],115%
same,viability,[14],115%
same,viability,[15],98.9% (active)
same,viability,[16],97.5% (active)
same,viability,[17],110%
same,viability,[18],79.1% (active)
same,viability,[19],29.2% (active)
same,viability,[20],77.3% (active)
same,viability,[21],131%
same,viability,[22],93.7% (active)
same,viability,[23],13.2% (active)
same,viability,[24],18.4% (active)
same,viability,[25],89.4% (active)
same,viability,[26],91.7% (active)
same,viability,[27],10.1% (active)
same,viability,[28],22% (active)
same,viability,[29],37.7% (active)
same,viability,[30],21.3% (active)
same,viability,[31],1.33% (active)
same,viability,[32],3.6% (active)
O=c1[nH]c(=O)n([C@@H]2C[C@H](O)[C@@H](CO)O2)cc1F,viability,[1],115%
same,viability,[2],119%
same,viability,[3],67.7% (active)
same,viability,[4],24.9% (active)
same,viability,[5],111%
same,viability,[6],117%
same,viability,[7],65.1% (active)
same,viability,[8],15.4% (active)
same,viability,[9],106%
same,viability,[10],121%
same,viability,[11],105%
same,viability,[12],98.1% (active)
same,viability,[13],98.9% (active)
same,viability,[14],111%
same,viability,[15],104%
same,viability,[16],100% (active)
same,viability,[17],109%
same,viability,[18],120%
same,viability,[19],104%
same,viability,[20],109%
same,viability,[21],109%
same,viability,[22],114%
same,viability,[23],104%
same,viability,[24],98.4% (active)
same,viability,[25],117%
same,viability,[26],128%
same,viability,[27],89.4% (active)
same,viability,[28],85.9% (active)
same,viability,[29],185%
same,viability,[30],183%
same,viability,[31],72.1% (active)
same,viability,[32],49.4% (active)
CO[C@H]1/C=C\C=C(\C)C(=O)NC2=CC(=O)C(NCCN(C)C)=C(C[C@@H](C)C[C@H](OC)[C@H](O)[C@@H](C)/C=C(\C)[C@@H]1OC(N)=O)C2=O,viability,[1],108%
same,viability,[2],108%
same,viability,[3],120%
same,viability,[4],116%
same,viability,[5],109%
same,viability,[6],109%
same,viability,[7],114%
same,viability,[8],114%
same,viability,[9],107%
same,viability,[10],107%
same,viability,[11],117%
same,viability,[12],117%
same,viability,[13],118%
same,viability,[14],82.9% (active)
same,viability,[15],50.4% (active)
same,viability,[16],17.3% (active)
same,viability,[17],91.8% (active)
same,viability,[18],27.4% (active)
same,viability,[19],17.4% (active)
same,viability,[20],9.22% (active)
same,viability,[21],26.5% (active)
same,viability,[22],10.1% (active)
same,viability,[23],7.13% (active)
same,viability,[24],5.68% (active)
same,viability,[25],7.91% (active)
same,viability,[26],4.98% (active)
same,viability,[27],6.01% (active)
same,viability,[28],3.54% (active)
same,viability,[29],8.19% (active)
same,viability,[30],4.12% (active)
same,viability,[31],4.71% (active)
same,viability,[32],2.66% (active)
CC(=O)OCC(=O)[C@]1(O)[C@H](C)C[C@H]2[C@@H]3CCC4=CC(=O)C=C[C@]4(C)[C@]3(F)[C@H](O)C[C@@]21C,viability,[1],119%
same,viability,[2],119%
same,viability,[3],107%
same,viability,[4],108%
same,viability,[5],121%
same,viability,[6],125%
same,viability,[7],105%
same,viability,[8],106%
same,viability,[9],131%
same,viability,[10],122%
same,viability,[11],110%
same,viability,[12],105%
same,viability,[13],124%
same,viability,[14],123%
same,viability,[15],109%
same,viability,[16],99.6% (active)
same,viability,[17],118%
same,viability,[18],112%
same,viability,[19],104%
same,viability,[20],98.1% (active)
same,viability,[21],113%
same,viability,[22],113%
same,viability,[23],100%
same,viability,[24],94.5% (active)
same,viability,[25],122%
same,viability,[26],123%
same,viability,[27],97.6% (active)
same,viability,[28],94.3% (active)
same,viability,[29],115%
same,viability,[30],110%
